PubChem BioAssay (EPA / NIEHS)
A structure can be active in one record and inactive in another. Calls of active or inactive are those of the source. How the source made its calls: active means hit-call score of the fitted dose curve at least 0.9, where 1 is the maximum; inactive means score below 0.9.

These molecules were tested against Transcription factor E2F1 (Homo sapiens) (UniProt Q01094) (assay: ATG_E2F_CIS: Attagene CIS-FACTORIAL HepG2 Assay for human E2F Transcription Factor 1 (AID 2282935)). Settings: HepG2 Attagene cis-reporter, E2F reporter RNA transcripts; actives raise or lower the signal.
Chain of Transcription factor E2F1 (Homo sapiens) (Q01094 whole entry, looked up): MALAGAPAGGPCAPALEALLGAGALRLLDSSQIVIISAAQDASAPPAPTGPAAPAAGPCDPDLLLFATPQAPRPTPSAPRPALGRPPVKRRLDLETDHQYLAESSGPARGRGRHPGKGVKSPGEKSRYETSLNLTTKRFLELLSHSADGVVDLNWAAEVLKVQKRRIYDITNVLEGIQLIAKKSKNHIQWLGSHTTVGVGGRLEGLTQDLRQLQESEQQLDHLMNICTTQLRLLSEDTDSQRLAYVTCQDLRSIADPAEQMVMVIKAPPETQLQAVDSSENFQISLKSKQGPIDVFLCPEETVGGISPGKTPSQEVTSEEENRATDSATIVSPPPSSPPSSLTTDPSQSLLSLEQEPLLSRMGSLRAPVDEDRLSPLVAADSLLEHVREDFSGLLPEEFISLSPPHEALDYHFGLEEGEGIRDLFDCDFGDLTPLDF
Method: ATG_CIS is a cell-based, multiplexed-readout assay that uses HepG2, a human liver cell line, with measurements taken at 24 hours after chemical dosing in a 24-well plate.ATG_E2F_CIS is one of 52 assay component(s) measured or calculated from the ATG_CIS assay. It is designed to make measurements of mRNA induction, a form of inducible reporter, as detected with fluorescence intensity signals by Reverse transcription polymerase chain reaction (RT-PCR) and Capillary electrophoresis technology.Data from the assay component ATG_E2F_CIS was analyzed into 1 assay endpoint. This assay endpoint, ATG_E2F_CIS, was analyzed with bidirectional fitting relative to DMSO as the negative control and baseline of activity. Using a type of inducible reporter, measures of mRNA for gain or loss-of-signal activity can be used to understand the reporter gene at the transcription factor-level as they relate to the gene E2F1. Furthermore, this assay endpoint can be referred to as a primary readout, because this assay has produced multiple assay endpoints where this one serves a reporter gene function. To generalize the intended target to other relatable targets, this assay endpoint is annotated to the dna binding intended target family, where the subfamily is E2F transcription factor.
Human liver HepG2 cells are transiently transfected with multiple reporter transcription units (MRTUs) in 6-well plates using FuGene 6 reagent (Roche; 3 ml FuGene/1 mg DNA). The MRTU constructs are regulated by a cis-regulating element (promoter). […] A major difference between the CIS and TRANS system is that in CIS activities of endogenous TFs are measured, whereas the TRANS assay evaluates changes in activities of exogenous, chimeric NR-Gal4 proteins. […] At the end of 24 hour incubation, total RNA was isolated using TriZol reagent (Invitrogen). The isolated RNA is then reverse-transcribed using oligo(dT) primer and Mo-MLV reverse transcriptase (Invitrogen) with DNAse I (Ambion) treatment for 30 min. The one-tenth of the produced cDNA was amplified by PCR using Taq DNA polymerase (Invitrogen) and two reporter sequence-specific primers. The PCR products were fluorescently labeled by primer extension with 6-arboxyfluorescein (6-FAM) 5'-labeled reporter sequence-specific primer (2 min at 95 C, 20 s at 68 C and 10 min at 72 C) and these products were digested with 5U of HpaI (New England Biolabs) for 2h at 37 C. The fragments were purified using Qiaquick PCR columns (Qiagen), analyzed on an ABI 3130xL genetic analyzer (Applied Biosystems) with peak positions identified by using a set of X-rhodamine (ROX)-labeled MapMarker1000 molecular weight standards (BioVentures). The raw capillary electrophoresis data was processed using Attagraph software (Attagene).

Row | Compound | outcome | AC50
1 | CCC(C)c1nccnc1OC (stereo not given) | inactive | 
2 | C=CC(=C)CC/C=C(\C)CCC=C(C)C | inactive | 
3 | O=S(=O)(O)C(F)(F)C(F)(F)C(F)(F)C(F)(F)C(F)(F)C(F)(F)C(F)(F)C(F)(F)C(F)(F)C(F)(F)F | inactive | 
4 | CCCCCCCCCCCCOC(=O)c1cc(O)c(O)c(O)c1 | inactive | 
5 | FC(F)(F)C1(F)C(F)(F)C(F)(F)C(F)(F)C1(F)F | inactive | 
6 | O=C1C=CC(=O)N1c1cccc(N2C(=O)C=CC2=O)c1 | inactive | 
7 | Clc1ccc(Nc2nnc(Cc3ccncc3)c3ccccc23)cc1 | inactive | 
8 | Cc1cccc2c1ccc1ccccc12 | inactive | 
9 | Cc1ccc(C)c(S(=O)(=O)O)c1 | inactive | 
10 | CC1=CC(=O)c2ccccc2C1=O | inactive | 
11 | Oc1cccc2c(O)cccc12 | inactive | 
12 | NC(=NCCCCCCN=C(N)/N=C(\N)Nc1ccc(Cl)cc1)/N=C(\N)Nc1ccc(Cl)cc1 | inactive | 48.6 µM (active)
13 | O=P(O)(O)CCC(F)(F)C(F)(F)C(F)(F)C(F)(F)C(F)(F)C(F)(F)F | inactive | 
14 | COCN(COC)c1nc(N(COC)COC)nc(N(COC)COC)n1 | inactive | 
15 | NS(=O)(=O)O | inactive | 
16 | CN(Cc1cnc2nc(N)nc(N)c2n1)c1ccc(C(=O)N[C@@H](CCC(=O)O)C(=O)O)cc1 | inactive | 
17 | COc1cccc(O)c1 | inactive | 
18 | O=P(O)(O)CCC(F)(F)C(F)(F)C(F)(F)C(F)(F)C(F)(F)C(F)(F)C(F)(F)C(F)(F)F | inactive | 
19 | CC[N+](CC)(CC)Cc1ccccc1 | inactive | 
20 | CCC(=O)O | inactive | 

Row | Compound | outcome | AC50
21 | FC1(F)C=CC(F)(F)C1(F)F | inactive | 
22 | O=C(O)c1cccc(C(=O)O)n1 | inactive | 
23 | O=c1cc(-c2ccccc2)oc2ccc3ccccc3c12 | inactive | 
24 | CC(O)COc1ccccc1 (stereo not given) | inactive | 
25 | C=CC(=O)OCCN(CC)CC | inactive | 
26 | CCCCc1ccc2ccccc2c1S(=O)(=O)O | inactive | 
27 | CCOC=C(C(=O)OCC)C(=O)OCC | inactive | 
28 | COC(=O)CC(C(C)=O)C(=O)OC (stereo not given) | inactive | 
29 | Oc1cc2ccccc2cc1O | inactive | 
30 | CN(C)CCOC(c1ccccc1)c1ccccc1 | inactive | 
31 | CCCCc1oc2ccccc2c1C(=O)c1cc(I)c(OCCN(CC)CC)c(I)c1 | inactive | 
32 | O=C1c2ccccc2C(=O)c2c(O)c(O)cc(O)c21 | inactive | 
33 | N=C(N)c1ccc(OCCCCCOc2ccc(C(=N)N)cc2)cc1 | inactive | 
34 | O=C(F)C(F)(F)C(F)(F)C(F)(F)C(F)F | inactive | 
35 | O=C(CCCN1CCC(O)(c2ccc(Cl)cc2)CC1)c1ccc(F)cc1 | inactive | 
36 | O=C(F)C(F)(F)C(F)(F)C(F)(F)C(=O)F | inactive | 
37 | c1ccc2c(c1)CCC2 | inactive | 
38 | OCC(CO)(CBr)CBr | inactive | 
39 | O=C1OC(=O)C(F)(F)C1(F)F | inactive | 
